Data on ten molecules can be found in the supplement of paper PMC9694430.

Structures are written as SMILES.

What all share (experiment): thermal shift delta Tm vs DMSO control; higher = stronger stabilization (binding)
Common to all, as to conditions: 12.5 µM; protein concentration 2 µM

The subject of one test is LOC_OS01G01410-cb001. An outline of the steps:
(§1)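 The melting temperature shift given here is a triplicate mean, measured against protein that received only DMSO. Melting temperatures came from Boltzmann fits of differential scanning fluorimetry data on E. coli-expressed, purified rice kinase domain constructs. Each 19.5 μl well contained 2 μM kinase, 100 mM potassium phosphate pH 7.5, 150 mM NaCl, 10% glycerol, 5 × SYPRO Orange and compound in DMSO. Plates were scanned from 25°C to 95°C at 0.05°C/s.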

In the next test the test system is LOC_OS01G02750-cb003. Summed up: as §1
Another test deals with LOC_OS01G10900-cb004. Summed up: as §1
Another test deals with LOC_OS01G13800-cb001. An outline of the steps: as §1
In another test the test system is LOC_OS01G14860-cb001. Summed up:
as §1

The next test concerns LOC_OS01G21960-cb002. An outline of the steps:
as §1

A further test deals with LOC_OS01G39600-cb002. An outline of the steps:
as §1

The test system of a further test is LOC_OS01G48390-cb002. An outline of the steps: as §1
For a further test, the system named is LOC_OS01G51400-cb002. Summed up:
as §1

The subject of another test is T1, LOC_OS01G52050-cb004.
T1 sequence (whole entry): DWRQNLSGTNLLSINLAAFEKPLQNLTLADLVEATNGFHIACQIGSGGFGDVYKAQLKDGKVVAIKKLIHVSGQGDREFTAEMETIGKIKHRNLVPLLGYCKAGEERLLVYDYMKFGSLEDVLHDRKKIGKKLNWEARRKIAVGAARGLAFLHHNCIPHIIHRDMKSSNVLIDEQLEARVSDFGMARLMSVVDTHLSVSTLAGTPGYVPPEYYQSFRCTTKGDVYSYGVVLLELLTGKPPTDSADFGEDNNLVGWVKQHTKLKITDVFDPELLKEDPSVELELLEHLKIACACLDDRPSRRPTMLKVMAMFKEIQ
An outline of the steps:
as §1

As for `Cc1cc(Nc2ncc(Cl)c(Nc3ccccc3S(=O)(=O)C(C)C)n2)c(OC(C)C)cc1C1CCNCC1` [Ceritinib (LDK378)], the “thermal shift delta Tm” value in the test on LOC_OS01G01410-cb001 was 0.47 °C; with LOC_OS01G02750-cb003, 1.1 °C; with LOC_OS01G10900-cb004, 0.21 °C; in the test with LOC_OS01G13800-cb001, -0.57 °C; in the test with LOC_OS01G14860-cb001, 0.83 °C; in the test on LOC_OS01G21960-cb002, 0.34 °C. Further, the “thermal shift delta Tm” value in the test on LOC_OS01G39600-cb002 came to 2.1 °C; in the test with LOC_OS01G48390-cb002, 0.85 °C; with LOC_OS01G51400-cb002, 0.35 °C; in the test on LOC_OS01G52050-cb004, 0.22 °C.

In the case of `O=C1Cc2c([nH]c3ccc(Br)cc23)-c2ccccc2N1` [Kenpaullone], the “thermal shift delta Tm” value was 1.3 °C in the test with LOC_OS01G01410-cb001; 3.93 °C with LOC_OS01G02750-cb003; 3.23 °C in the test on LOC_OS01G10900-cb004; 1.78 °C in the test on LOC_OS01G13800-cb001; 7.46 °C in the test with LOC_OS01G14860-cb001; 1.74 °C with LOC_OS01G21960-cb002. Moreover, the “thermal shift delta Tm” value with LOC_OS01G39600-cb002 amounted to 2.16 °C; in the test on LOC_OS01G48390-cb002 it was 3.44 °C; with LOC_OS01G51400-cb002, 0.72 °C; in the test with LOC_OS01G52050-cb004, 5.21 °C.

Turning to `Cc1cc2c(F)c(Oc3ncnn4cc(OC[C@@H](C)O)c(C)c34)ccc2[nH]1`, the “thermal shift delta Tm” value with LOC_OS01G01410-cb001 was 1.69 °C; with LOC_OS01G02750-cb003, 0.24 °C; with LOC_OS01G10900-cb004, 0.93 °C; in the test with LOC_OS01G13800-cb001 it was 0.42 °C; in the test with LOC_OS01G14860-cb001, 0.41 °C; with LOC_OS01G21960-cb002 it was 0.22 °C. The “thermal shift delta Tm” value in the test with LOC_OS01G39600-cb002 is 0.2 °C; in the test on LOC_OS01G48390-cb002, 0.6 °C; in the test on LOC_OS01G51400-cb002 it was 0 °C; in the test with LOC_OS01G52050-cb004, 0.2 °C.

Take `Cc1ccc(NC(=O)c2ccc(CN3CCN(C)CC3)cc2)cc1Nc1nccc(-c2cccnc2)n1` [Imatinib (STI571)]: the “thermal shift delta Tm” value in the test on LOC_OS01G01410-cb001 is 0.68 °C; in the test with LOC_OS01G02750-cb003 it was 0 °C; with LOC_OS01G10900-cb004, 1.47 °C; with LOC_OS01G13800-cb001, -0.47 °C; with LOC_OS01G14860-cb001 it was 0.24 °C; with LOC_OS01G21960-cb002, -0.24 °C. Besides, the “thermal shift delta Tm” value with LOC_OS01G39600-cb002 was -0.27 °C; in the test with LOC_OS01G48390-cb002, 1.69 °C; in the test with LOC_OS01G51400-cb002 it was 0.14 °C; in the test on LOC_OS01G52050-cb004, 0.62 °C.

Take `CCCCOc1c(C(=O)c2c(F)cc(C)cc2F)c[nH]c2nncc1-2`: the “thermal shift delta Tm” value was found to be 1.01 °C with LOC_OS01G01410-cb001; 0.64 °C with LOC_OS01G02750-cb003; 1.09 °C in the test with LOC_OS01G10900-cb004; 0.41 °C in the test with LOC_OS01G13800-cb001; 2.54 °C with LOC_OS01G14860-cb001; 1.36 °C in the test on LOC_OS01G21960-cb002. The “thermal shift delta Tm” value is 0.07 °C in the test with LOC_OS01G39600-cb002, 0.94 °C with LOC_OS01G48390-cb002, 0 °C in the test on LOC_OS01G51400-cb002 and 0.38 °C in the test with LOC_OS01G52050-cb004.

For `O=C1NC(=O)/C(=C/c2cccc(C(F)(F)F)c2)S1`, the “thermal shift delta Tm” value was -0.06 °C in the test on LOC_OS01G01410-cb001; 0.14 °C in the test with LOC_OS01G02750-cb003; 0.2 °C with LOC_OS01G10900-cb004; 0.24 °C in the test with LOC_OS01G13800-cb001; 0.12 °C in the test on LOC_OS01G14860-cb001; 0.28 °C in the test on LOC_OS01G21960-cb002. In addition, the “thermal shift delta Tm” value in the test on LOC_OS01G39600-cb002 was -0.09 °C; in the test on LOC_OS01G48390-cb002 it was 0.08 °C; in the test on LOC_OS01G51400-cb002 it was 0.11 °C; with LOC_OS01G52050-cb004, 0.12 °C.

As for `O=C(Nc1cccnc1)c1cc(-c2ccnc(F)c2)ccc1OCc1ccccc1`, the “thermal shift delta Tm” value in the test on LOC_OS01G01410-cb001 is 2.5 °C; in the test with LOC_OS01G02750-cb003, 0.28 °C; with LOC_OS01G10900-cb004, -0.53 °C; with LOC_OS01G13800-cb001, 0.66 °C; in the test on LOC_OS01G14860-cb001 it was -0.01 °C; with LOC_OS01G21960-cb002, 0.38 °C. The “thermal shift delta Tm” value in the test on LOC_OS01G39600-cb002 was -0.21 °C; with LOC_OS01G48390-cb002 it was 0.88 °C; in the test with LOC_OS01G51400-cb002, 0.01 °C; in the test with LOC_OS01G52050-cb004 it was -0.04 °C.

On to `Cc1c(C(=O)Nc2ccc(Oc3ccnc4[nH]cc(-c5ccccc5)c34)c(F)c2)c(=O)n(-c2ccc(F)cc2)n1C`, for which the “thermal shift delta Tm” value in the test on LOC_OS01G01410-cb001 is 0.66 °C; with LOC_OS01G02750-cb003, 2.79 °C; in the test with LOC_OS01G10900-cb004, 1.91 °C; with LOC_OS01G13800-cb001 it was 0.84 °C; with LOC_OS01G14860-cb001, 0.67 °C; in the test on LOC_OS01G21960-cb002 it was 1.55 °C. Also, the “thermal shift delta Tm” value came to 2.37 °C in the test with LOC_OS01G39600-cb002, 1.72 °C with LOC_OS01G48390-cb002, 0.78 °C in the test with LOC_OS01G51400-cb002 and 2.8 °C in the test with LOC_OS01G52050-cb004.

In the case of `CN1CCN(c2ccc(C(=O)Nc3n[nH]c4ccc(Cc5cc(F)cc(F)c5)cc34)c(NC3CCOCC3)c2)CC1` [Entrectinib (RXDX-101)], the “thermal shift delta Tm” value with LOC_OS01G01410-cb001 was 2.21 °C; with LOC_OS01G02750-cb003, 2.9 °C; with LOC_OS01G10900-cb004, 4.99 °C; in the test with LOC_OS01G13800-cb001, -0.49 °C; in the test on LOC_OS01G14860-cb001, 0.18 °C; in the test on LOC_OS01G21960-cb002, 1.51 °C. Also, the “thermal shift delta Tm” value in the test on LOC_OS01G39600-cb002 is 3.51 °C; with LOC_OS01G48390-cb002 it was 5.48 °C; with LOC_OS01G51400-cb002 it was 0.15 °C; in the test on LOC_OS01G52050-cb004, 0.2 °C.

For the molecule `N#CCNC(=O)c1ccc(-c2ccnc(Nc3ccc(N4CCOCC4)cc3)n2)cc1` [Momelotinib (CYT387)], the “thermal shift delta Tm” value with LOC_OS01G01410-cb001 came out at 2.55 °C; with LOC_OS01G02750-cb003 it was 0.08 °C; in the test on LOC_OS01G10900-cb004, 1.02 °C; in the test with LOC_OS01G13800-cb001, 0.1 °C; with LOC_OS01G14860-cb001 it was 5.59 °C; with LOC_OS01G21960-cb002, 2.72 °C. Further, the “thermal shift delta Tm” value with LOC_OS01G39600-cb002 came to 2.38 °C; in the test with LOC_OS01G48390-cb002, 0.91 °C; in the test on LOC_OS01G51400-cb002, 0.13 °C; in the test with LOC_OS01G52050-cb004, 3.27 °C.
